Screening data: PubChem BioAssay, National Center for Advancing Translational Sciences (NCATS)
TGFb SMAD3 inh: qHTS for Inhibitors of TGF-b; HepG2 CAGA-GFP TGF-b/SMAD3 reporter, GFP fluorescence, 18 h; TGF-beta stimulated, 500 pg/mL final; AID 588855, 2011; Potency, µM (titrated, usually from 46.1 µM), hits mostly inhibitors; 410,000 tested, 1.2% active; note: nearly all actives have a fitted effect of over 65% in size
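Cell-based qHTS in HEPG2 carrying a CAGA-GFP Smad reporter; compounds added before 500 pg/mL final TGF-beta, 18 h incubation at 37 degrees C, GFP fluorescence quantified per cell by imaging cytometry.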
HepG2 viability: qHTS for Inhibitors of TGF-b: Cytotox Counterscreen; HepG2 CAGA-GFP viability, ATP luminescence, 18 h; Potency, µM (highest dose often 46.1 µM), actives largely listed as cytotoxic; 410,000 tested, 0.76% active
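HepG2 CAGA-GFP cells (1000/well, DMEM with 1% FBS) received compound, then TGF-beta at 500 pg/mL final, and were incubated 18 hours at 37 degrees C. Viability was read by CellTiter-Glo luminescence. Media-only wells were set as complete cell-killing and DMSO as no toxicity.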
HT1080 IDH1KD tx: qHTS for induction of synthetic lethality in tumor cells producing 2HG: qHTS for the HT-1080-IDH1KD cell line; 360,000 tested, 2% active; Potency, µM (titrated, usually from 46.1 µM), most hits filed as cytotoxic; HT-1080 IDH1 knockdown viability, ATP luminescence, 48 h; AID 686971, 2013
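% activity derives from luminescence (CellTiter-Glo), normalised to DMSO and no-cell wells. HT-1080-IDH1KD cells, 750/well, had 48 h compound exposure at 37 °C.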
KB-3-1 cytotox: qHTS assay for MDR1-selective chemotherapeutics: Primary screen using the parental adenocarcinoma cell KB-3-1. KB-3-1 viability, CellTiter-Glo ATP luminescence, 72 h. Potency, µM (series often up to 46.1 µM), actives largely listed as cytotoxic. 400,000 tested, 1.4% active. AID 1347075, 2019; note: nearly all actives have a fitted effect of over 60% in size
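72 h, 37 °C compound treatment of KB-3-1 parental cells; CellTiter-Glo added, 10 min, luminescence read. Data corrected against DMSO-only plates and normalized before curve fitting.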
HT1080NT lethal: qHTS for induction of synthetic lethality in tumor cells producing 2HG: qHTS for the HT-1080-NT fibrosarcoma cell line; HT-1080-NT fibrosarcoma viability, CellTiter-Glo ATP luminescence, 48 h; Potency, µM (titrated, usually from 46.1 µM), actives largely listed as cytotoxic; 360,000 tested, 1.6% active; AID 686970, 2013;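 note: NT is the 2HG producing partner of a matched IDH1 knockdown line; nearly all actives have a fitted effect of over 55% in size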
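Luminescent CellTiter-Glo readout after 48 hours of compound exposure at 37 degrees C defined viability of HT-1080-NT cells. Activity was normalized to DMSO wells and cell-free media wells; concentration-response curves were fitted and assigned curve classes.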
KB-V1 cytotox: qHTS assay for MDR1-selective chemotherapeutics: Primary screen using the drug-selected MDR subline cells KB-V1; KB-V1 MDR cells viability, CellTiter-Glo, 72 h; Potency, µM (highest dose often 46.1 µM), usual class: cytotoxic; 400,000 tested, 3.4% active; AID 1347076, 2019; note: nearly all actives have a fitted effect of over 60% in size
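Following 72 h at 37 degrees C with compound, KB-V1 cell viability was read by CellTiter-Glo luminescence, medium being phenol-red-free DMEM plus 10% FBS; concentration-response parameters came from normalized, curve-fitted qHTS data.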
Hits are given with their value; n = inactive; u = inconclusive; x = no result given. Only some compounds are listed: those with a hit (about 6.6% of all), similar ones and a draw of the others. Calls come from the whole dose curve; as a rule, active = well fitted curve in the direction sought with a large enough effect; inconclusive = small, poorly fitted or top-dose-only effect, or another doubt; inactive = no such curve, though single readings can be large; an effect the other way counts as inactive or inconclusive.

SMILES	TGFb SMAD3 inh	HepG2 viability	HT1080 IDH1KD tx	KB-3-1 cytotox	HT1080NT lethal	KB-V1 cytotox
O=C1C=C(Nc2ccc(F)cc2)c2ccccc2C1=O	3.98µM	4.47µM	u	u	u	20.6µM
CCCCCCN1C=CC(=C2C(=O)c3ccccc3C2=O)C=C1	n	n	n	u	n	n
Cc1cc2c(C)nc3ccccc3c2o1	n	n	n	n	n	n
O=C(c1ccccc1)c1ccc(OCC(O)CN2CCCCC2)cc1 (stereo not drawn)	n	n	n	n	n	n
O=C1NC[C@H](Cc2ccccc2)N(C[C@@H]2CCCN2C[C@H](Cc2ccccc2)N2C[C@H](Cc3ccccc3)N(CC3CCCCC3)C(=O)C2=O)C1=O	17.8µM	n	u	n	u	n
CCN(CC)Cc1cc(Nc2c3ccccc3nc3c4ccccc4n(C)c23)cc(CN(CC)CC)c1O	n	n	u	u	18µM	n
CC(C)(C)NC(=O)C(c1ccc(C(F)(F)F)cc1)n1c(=O)c(-c2cc3ccccc3[nH]2)nc2ccccc21 (stereo not drawn)	x	x	21µM	n	u	n
O=C1C(Nc2ccccc2)=C(N2CCCCC2)C(=O)c2ccccc21	n	n	u	u	u	n
CCc1ccc(-n2nc(C)c3c(C(=O)Nc4cc(OC)cc(OC)c4)cc(C)nc32)cc1	n	n	x	n	x	n
Cc1ccc(OCCCC(=O)Nc2sc3c(c2C(N)=O)CCCC3)cc1	u	n	x	n	x	n
Cc1cccc(Cn2cc(/C=C/[N+](=O)[O-])c3ccccc32)c1	7.9µM	n	23µM	u	u	n
CS(=O)(=O)N1CCCc2cc(C(=O)Nc3cccc(C(F)(F)F)c3)ccc21	n	n	x	x	x	x
C#CCOc1ccc(/C=C2\SC(=S)N(Cc3cccnc3)C2=O)cc1	u	n	u	21µM	n	u
CCOC(=O)c1c(C)[nH]c(C(C)=O)c1C	n	n	n	u	n	u
N#CCc1cc2ccc3cccc4ccc(c1)c2c34	n	n	n	u	n	7.3µM
O=S(=O)(NCCS(=O)(=O)N1CCN(c2ccccc2F)CC1)c1ccc(Cl)cc1	n	n	x	x	x	x
O=S(=O)(NC1CC1)c1ccc(S(=O)(=O)N2CCCC(c3nc(-c4cccnc4)no3)C2)cc1 (stereo not drawn)	u	n	n	n	n	8.2µM
Cc1cc(=O)cc(C)n1-c1ccc(Br)cc1	n	n	n	n	n	n
CCN(CC)C(=O)c1ccc2nc([C@H]3C[C@H](O)[C@@H](CO)O3)[nH]c2c1	n	n	n	n	n	n
COc1ccccc1OC(C)C(=O)Nc1ccc(-c2nc3ccccc3s2)cc1 (stereo not drawn)	n	n	x	n	x	n
COc1cc2c(=O)c(S(=O)(=O)c3ccc(F)cc3)cn(Cc3ccc(Cl)cc3)c2cc1OC	n	n	x	n	x	u
Cc1cc(C)c(S(C)(=O)=O)c(Oc2cccc(Cl)c2)n1	n	n	n	n	n	n
CCCC(=O)Nc1nc2ccc(NC(=O)c3ccccc3F)cc2s1	n	n	u	2.06µM	u	1.84µM
CC(C)Nc1ncnc2c1cnn2-c1ccc(Cl)cc1	n	n	n	7.3µM	n	u
N#CC1c2ccccc2-c2ccccc2N1C(=O)c1ccccc1 (stereo not drawn)	n	n	9.2µM	u	u	15µM
O=C(N=Nc1c(O)n(Cc2ccccc2)c2ccccc12)c1cc2ccccc2cc1O	n	n	n	u	n	u
CC(C)c1ccc(NC(=O)c2cccn2-c2nnc(N3CCCCC3)s2)cc1	u	n	x	n	x	n
Cc1ccc(-c2nnc(N3CCN(C(=O)COc4ccccc4)CC3)c3ccccc23)cc1	u	n	u	18µM	u	2.6µM
